From PubChem BioAssay (NCATS) come the findings set out here.

Each structure is given as a SMILES string. Inconclusive results are not listed. Active and inactive are the calls of the source. Unless noted, calls come from the whole dose curve; as a rule, active = well fitted curve in the direction sought with a large enough effect; inconclusive = small, poorly fitted or top-dose-only effect, or another doubt; inactive = no such curve, though single readings can be large; an effect the other way counts as inactive or inconclusive.

The target of test [1] is Estrogen receptor (Homo sapiens) (UniProt P03372). As to the kind of experiment: qHTS assay for small molecule agonists of estrogen receptor alpha signaling (AID 588514; calls by dose curve; note: nearly all actives have a fitted effect of over 70% in size; note: potency is the fitted concentration of half-maximal effect;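 for activation: 0% = vehicle only and 100% = reference agonist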). An outline of the steps: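 ER-alpha-UAS-bla GripTite HEK 293 cells in medium with 2% charcoal/dextran-treated FBS were treated with compound titrations at 37 C for 18 hrs; beta-lactamase reporter read by CCF4 fluorescence after 2 hrs at RT.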
Chain of Estrogen receptor (Homo sapiens) (P03372 whole entry, looked up): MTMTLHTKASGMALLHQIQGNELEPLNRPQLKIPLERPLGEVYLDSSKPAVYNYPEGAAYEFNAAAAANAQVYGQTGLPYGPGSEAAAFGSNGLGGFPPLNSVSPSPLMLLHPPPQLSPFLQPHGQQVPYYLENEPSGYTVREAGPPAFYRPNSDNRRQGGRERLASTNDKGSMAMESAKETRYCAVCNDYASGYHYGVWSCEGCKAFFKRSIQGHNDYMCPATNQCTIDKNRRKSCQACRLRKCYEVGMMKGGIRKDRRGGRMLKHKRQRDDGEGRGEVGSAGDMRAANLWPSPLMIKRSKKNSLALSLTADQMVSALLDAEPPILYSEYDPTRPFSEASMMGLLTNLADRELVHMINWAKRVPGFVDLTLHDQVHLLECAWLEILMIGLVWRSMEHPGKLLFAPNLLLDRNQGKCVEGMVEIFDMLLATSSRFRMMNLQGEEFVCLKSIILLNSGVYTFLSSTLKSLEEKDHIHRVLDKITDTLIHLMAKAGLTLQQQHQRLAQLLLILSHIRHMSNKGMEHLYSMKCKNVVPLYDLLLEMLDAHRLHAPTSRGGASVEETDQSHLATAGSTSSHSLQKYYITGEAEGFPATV
Background: In qHTS, concentration-response curves come from the screen itself.

The target of test [2] is Glucocorticoid receptor (Homo sapiens) (UniProt P04150). Nature of the test: qHTS assay for small molecule agonists of glucocorticoid receptor signaling (AID 588532; active = well fitted curve in the direction sought with a large enough effect in the signal ratio, with a control signal flat; the % refers to the signal ratio;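 note: 100% = dexamethasone at 0.1 µM and 0% = DMSO only wells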). The conditions noted are these: HeLa MMTV-bla, beta-lactamase ratio, agonist, 18 h; activation: stronger effect = higher value, percent of dexamethasone control, DMSO zero. Summed up:
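Using MMTV-bla HeLa cells in medium with 1% stripped FBS and 25 mM HEPES, compounds were titrated and incubated overnight-length (18 h). Beta-lactamase cleavage of CCF4 was quantified by dual-emission fluorescence.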

For test [3] the target is unchanged. As to the kind of experiment: qHTS assay for small molecule antagonists of glucocorticoid receptor signaling (AID 588533; active = well fitted inhibition curve with a large enough effect in the signal ratio, with a control signal flat, not every such curve was filed as active; the % refers to the signal ratio;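 note: cells stimulated with 2 nM dexamethasone as agonist; % is set by controls: 0 for no effect and ±100 for the full control effect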). An outline of the steps: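 Antagonist-mode qHTS: compound titrations added to GRE-bla HeLa cells, then dexamethasone 2 nM final; 18 h, 37 C. CCF4 FRET fluorescence normalized to dexamethasone and DMSO; IC50 from Hill fit.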
The target of test [4] is Retinoic acid receptor RXR-alpha (Homo sapiens) (UniProt P19793). As to the kind of experiment: qHTS assay for small molecule agonists of retinoid X receptor alpha signaling (AID 588544; calls by dose curve; note: potency is the fitted concentration of half-maximal effect;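 for activation: 0% = DMSO basal wells and 100% = reference agonist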).
Chain of Retinoic acid receptor RXR-alpha (Homo sapiens) (P19793 whole entry, looked up): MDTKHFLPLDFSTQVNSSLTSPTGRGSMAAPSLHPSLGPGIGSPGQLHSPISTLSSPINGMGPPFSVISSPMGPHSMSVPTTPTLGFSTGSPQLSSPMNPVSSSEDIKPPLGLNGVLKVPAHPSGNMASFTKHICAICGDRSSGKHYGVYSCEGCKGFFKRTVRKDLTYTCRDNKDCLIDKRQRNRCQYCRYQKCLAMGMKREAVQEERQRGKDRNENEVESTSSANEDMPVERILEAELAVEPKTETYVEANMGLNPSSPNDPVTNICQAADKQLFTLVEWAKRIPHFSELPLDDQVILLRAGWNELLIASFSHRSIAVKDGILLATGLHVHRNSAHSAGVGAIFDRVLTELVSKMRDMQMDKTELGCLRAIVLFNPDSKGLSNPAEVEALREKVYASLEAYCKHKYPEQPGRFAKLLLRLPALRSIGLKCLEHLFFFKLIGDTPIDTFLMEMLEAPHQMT
A short description of test [5]: qHTS assay for small molecule antagonists of retinoid X receptor alpha signaling (AID 588546; active = well fitted inhibition curve with a large enough effect in the signal ratio, with a control signal flat, not every such curve was filed as active; the % refers to the signal ratio;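 note: cells stimulated with 9-cis-retinoic acid as agonist; % is set by controls: 0 for no effect and ±100 for the full control effect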). The conditions noted are these: HEK293T RXRa-UAS-bla, beta-lactamase ratio, antagonist mode; measured here: W530 green channel, cytotoxicity proxy. Summed up: (§1)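 Beta-lactamase reporter inhibition, read as CCF4 fluorescence ratio (ex 405, em 460/530 nm) after 2 h at RT. HEK293T UAS-bla cells, 2500/well, were stimulated with 9-cis-RA at 500 or 100 nM final alongside test compound for 18 h at 37 C.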

The nature of test [6]: qHTS assay for environmental chemicals that activate the Aryl hydrocarbon Receptor (AhR) signaling pathway (AID 651777). Note: % of control where 0% means no effect; nearly all actives have a fitted effect of over 15% in size. Particulars: 1A2-DRE human hepatoma cells, luciferase, 24 h; activation: stronger effect = higher value. Summed up: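 AhR activation is scored as a rise in luciferase from a stable DRE–CYP1A2 promoter construct in human hepatoma cells. Treatment lasts 24 hr at 37 C; detection uses One-Glo after 30 min at room temperature.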

Test [7] addresses Peroxisome proliferator-activated receptor alpha (Homo sapiens) (UniProt Q07869). Nature of the test: qHTS assay for small molecule agonists of the peroxisome proliferator-activated receptor alpha (PPARalpha) signaling pathway (AID 651778). For max response: % of control where 0% means no effect. Note: potency is the fitted concentration of half-maximal effect. Particulars: PathHunter PPARalpha complementation, chemiluminescence, 6 h; max response: stronger effect = higher value. Summed up: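 Chemiluminescence from complemented enzyme reported PPARalpha activation in cells after 6 hr of compound treatment at 37 C. The detection reagent was incubated for 60 min at room temperature, and compounds were scored as agonists.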

A short description of test [8]: qHTS assay for small molecule agonists of the antioxidant response element (ARE) signaling pathway measured by Nrf2-dependant transcriptional activity - cell viability counter screen (AID 720653; active = well fitted curve in the direction sought with a large enough effect in the repeat runs; an effect the other way counts as inactive or inconclusive; note: % is set by controls: 0 for no effect and ±100 for the full control effect). The conditions noted are these: ARE-bla HepG2 viability, CellTiter-Glo ATP luminescence, 16 h; max response: stronger effect = lower value. Summed up:
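Cytotoxicity counter screen: intracellular ATP quantified by CellTiter-Glo luminescence in the same ARE-bla HepG2 plates, after 16 h compound exposure and a 2 h beta-lactamase substrate step.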

The nature of test [9]: qHTS assay for cell viability of HEK293 cells (AID 743288). Note: % is set by controls: 0 for no effect and ±100 for the full control effect; nearly all actives have a fitted effect of over 50% in size. The conditions noted are these: ATP luminescence (CellTiter-Glo), 18 h; max response: stronger effect = lower value. Summed up: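 Total intracellular ATP, measured with a luciferase-coupled reagent, indicates the number of viable HEK293 cells. Exposure to test chemicals lasts 18 h at 37 C in 1,536-well format at 2,000 cells/well.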

Test [10] addresses Nuclear receptor subfamily 1 group I member 2 (Rattus norvegicus) (UniProt Q9R1A7). As to the kind of experiment: qHTS assay for small molecule activators of the rat pregnane X receptor (rPXR) signaling pathway (AID 651751; call rule not given here; note: 0% is about no effect). The conditions noted are these: rPXR reporter cells, luciferase (One-Glo), 24 h.
Test [11] addresses Peroxisome proliferator-activated receptor delta (Homo sapiens) (UniProt Q03181). As to the kind of experiment: qHTS assay for small molecule agonists of peroxisome proliferator-activated receptor delta signaling (AID 588534; calls by dose curve;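 note: 0% = DMSO basal wells and 100% = positive control agonist at 10 µM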). An outline of the steps: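 Cell-based beta-lactamase reporter assay run in agonist mode: cells seeded and incubated 5 hrs at 37 C, compounds added and incubated 18 hrs at 37 C. CCF4 dye fluorescence read after 2 hrs at RT; EC50 and efficacy from Hill fits.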

Test [12] can be described thus: qHTS assay for small molecule antagonists of peroxisome proliferator-activated receptor delta signaling (AID 588535; active = well fitted inhibition curve with a large enough effect in the signal ratio, with a control signal flat, not every such curve was filed as active; the % refers to the signal ratio;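 for max response: cells co-treated with a PPAR-delta agonist as stimulator during compound exposure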). Particulars: HEK293T PPARd-UAS-bla, beta-lactamase FRET ratio, 18 h; 460 nm channel. An outline of the steps: (§2)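 Cell-based beta-lactamase assay in antagonist mode: 4000 HEK293T PPAR-delta-UAS-bla cells per well, 5 hr preincubation then 18 hr compound incubation at 37 C. IC50 obtained by Hill equation fitting.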

Test [13] addresses Peroxisome proliferator-activated receptor delta (Homo sapiens) (UniProt Q03181). The description is as above. An outline of the steps:
as §2

For test [14], the target named is Peroxisome proliferator-activated receptor gamma (Homo sapiens) (UniProt P37231). Nature of the test: qHTS assay for small molecule agonists of peroxisome proliferator-activated receptor gamma signaling (AID 588536; active = well fitted curve in the direction sought with a large enough effect in the signal ratio, with a control signal flat, not every such curve was filed as active; the % refers to the signal ratio;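 note: 0% = DMSO basal wells and 100% = rosiglitazone at 2 µM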). Summed up: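 HEK293 UAS-bla reporter line, 1% charcoal/dextran FBS; titration, 16 h, 37 C; CCF4 loading 2 h RT; fluorescence 460/530 nm. Normalized to rosiglitazone 2 uM = 100%, DMSO = 0%.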
Chain of Peroxisome proliferator-activated receptor gamma (Homo sapiens) (P37231 whole entry, looked up): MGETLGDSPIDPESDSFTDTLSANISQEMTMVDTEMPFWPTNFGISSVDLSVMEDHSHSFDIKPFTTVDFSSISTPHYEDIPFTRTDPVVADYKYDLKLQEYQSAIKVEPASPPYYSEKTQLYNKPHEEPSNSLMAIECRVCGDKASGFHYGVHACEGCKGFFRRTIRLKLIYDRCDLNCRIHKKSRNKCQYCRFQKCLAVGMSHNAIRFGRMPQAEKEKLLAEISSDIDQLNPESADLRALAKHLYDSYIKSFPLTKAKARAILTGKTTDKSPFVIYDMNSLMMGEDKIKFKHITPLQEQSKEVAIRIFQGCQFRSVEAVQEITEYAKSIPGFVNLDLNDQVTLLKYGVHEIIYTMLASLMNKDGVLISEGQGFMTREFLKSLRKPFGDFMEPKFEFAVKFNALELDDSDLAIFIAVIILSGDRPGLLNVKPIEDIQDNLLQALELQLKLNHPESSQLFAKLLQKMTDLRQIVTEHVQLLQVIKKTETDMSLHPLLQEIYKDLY

In test [15] the target is Thyroid hormone receptor beta (Homo sapiens) (UniProt P10828). Nature of the test: qHTS assay for small molecule agonists of thyroid hormone receptor beta signaling (AID 588545; calls by dose curve;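 note: 0% = DMSO only and 100% = 10 nM T3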). Summed up: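 TR-UAS-bla GripTite HEK 293 cells (2500/well, medium with 2% charcoal/dextran FBS) were treated in agonist mode for 18 h at 37 C, titrated. Beta-lactamase was read by CCF4 ratio after 2 h; normalized to 10 nM T3 (100%) and DMSO, Hill-fitted for EC50 and efficacy.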
Chain of Thyroid hormone receptor beta (Homo sapiens) (P10828 whole entry, looked up): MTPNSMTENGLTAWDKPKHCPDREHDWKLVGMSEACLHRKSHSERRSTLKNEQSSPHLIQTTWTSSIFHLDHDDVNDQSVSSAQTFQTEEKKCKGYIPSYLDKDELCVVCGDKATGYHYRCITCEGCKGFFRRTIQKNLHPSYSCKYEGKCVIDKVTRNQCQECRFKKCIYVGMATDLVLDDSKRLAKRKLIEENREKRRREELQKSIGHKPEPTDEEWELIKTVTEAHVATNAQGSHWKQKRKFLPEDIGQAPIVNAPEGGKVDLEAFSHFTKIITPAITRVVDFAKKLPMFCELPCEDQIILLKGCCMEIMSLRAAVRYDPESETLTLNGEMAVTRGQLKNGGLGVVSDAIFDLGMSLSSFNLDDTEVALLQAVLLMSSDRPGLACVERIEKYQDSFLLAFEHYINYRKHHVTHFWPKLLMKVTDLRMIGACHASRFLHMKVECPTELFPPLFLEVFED

The target is the same in test [16]. As to the kind of experiment: qHTS assay for small molecule antagonists of thyroid hormone receptor beta signaling (AID 588547; active = well fitted inhibition curve with a large enough effect in the signal ratio, with a control signal flat, not every such curve was filed as active; the % refers to the signal ratio). Particulars: TR-UAS-bla HEK293, beta-lactamase ratio, antagonist mode, 18 h. Summed up: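 Inhibition of T3-driven (0.4nM final) beta-lactamase reporter activity was measured over 0.59 nM to 92 uM compound after 18 h at 37 C. The cells were GripTite HEK293 TR-UAS-bla in charcoal/dextran-stripped serum, with CCF4 ratio read-out and IC50 from Hill fits.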

The nature of test [17]: qHTS assay for small molecule agonists of the antioxidant response element (ARE) signaling pathway measured by Nrf2-dependant transcriptional activity (AID 720636; active = well fitted curve in the direction sought with a large enough effect in the repeat runs; an effect the other way counts as inactive or inconclusive;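 note: HepG2 cells with an ARE-driven luciferase reporter; % of control where 0% means no effect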). An outline of the steps: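 First, ARE-luc HepG2 cells attached for 6 hr at 37 C in 1% dialyzed FBS medium. Next, compound or DMSO was added and incubated 16 hr. Finally, ONE-Glo reagent was added and luminescence measured after 30 min.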

Test [18] can be described thus: qHTS assay for small molecule activators of the p53 signaling pathway (AID 651743; active = well fitted activation curve with a large enough effect in the signal ratio, not every such curve was filed as active; the % refers to the signal ratio; note: series mostly up to about 92 µM; % of control where 0% means no effect). The conditions noted are these: HCT-116 p53RE-bla, beta-lactamase FRET ratio, 16 h; activation: stronger effect = higher value. Summed up:
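Screen for p53 pathway agonists uses stably transfected p53RE-bla HCT-116 cells, 4,000 per well, treated 16 h at 37 C with compounds in DMSO.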

Test [19] in a line: qHTS assay for cell viability of the p53RE-bla HCT-116 cell line (AID 743292). Note: % is set by controls: 0 for no effect and ±100 for the full control effect; nearly all actives have a fitted effect of over 55% in size. Summed up:
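Quantitative high-throughput format: compounds in DMSO were pinned onto p53RE-bla HCT-116 cells (4,000/well) and incubated 16 h at 37 C. Total intracellular ATP, read by CellTiter-Glo luminescence, reflects viable cell number.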

Test [20] addresses Retinoic acid receptor RXR-alpha (Homo sapiens) (UniProt P19793). Nature of the test: qHTS assay for small molecule antagonists of retinoid X receptor alpha signaling (AID 588546).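 Note: cells stimulated with 9-cis-retinoic acid as agonist; % is set by controls: 0 for no effect and ±100 for the full control effect.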 Particulars: HEK293T RXRa-UAS-bla, beta-lactamase ratio, antagonist mode. An outline of the steps: as §1

Chain of Nuclear receptor subfamily 1 group I member 2 (Rattus norvegicus) (Q9R1A7 whole entry, looked up): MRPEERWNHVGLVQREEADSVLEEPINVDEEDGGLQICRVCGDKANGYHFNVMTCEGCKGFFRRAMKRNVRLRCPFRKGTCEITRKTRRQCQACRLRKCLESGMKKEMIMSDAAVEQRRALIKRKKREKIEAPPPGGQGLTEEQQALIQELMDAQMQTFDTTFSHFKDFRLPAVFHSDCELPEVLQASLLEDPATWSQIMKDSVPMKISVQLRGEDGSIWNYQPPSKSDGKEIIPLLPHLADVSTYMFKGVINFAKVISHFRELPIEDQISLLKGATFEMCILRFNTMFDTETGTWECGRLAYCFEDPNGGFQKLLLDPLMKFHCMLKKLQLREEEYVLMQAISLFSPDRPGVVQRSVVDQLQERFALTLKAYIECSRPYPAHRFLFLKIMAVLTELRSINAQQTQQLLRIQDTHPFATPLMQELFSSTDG
Chain of Glucocorticoid receptor (Homo sapiens) (P04150 whole entry, looked up): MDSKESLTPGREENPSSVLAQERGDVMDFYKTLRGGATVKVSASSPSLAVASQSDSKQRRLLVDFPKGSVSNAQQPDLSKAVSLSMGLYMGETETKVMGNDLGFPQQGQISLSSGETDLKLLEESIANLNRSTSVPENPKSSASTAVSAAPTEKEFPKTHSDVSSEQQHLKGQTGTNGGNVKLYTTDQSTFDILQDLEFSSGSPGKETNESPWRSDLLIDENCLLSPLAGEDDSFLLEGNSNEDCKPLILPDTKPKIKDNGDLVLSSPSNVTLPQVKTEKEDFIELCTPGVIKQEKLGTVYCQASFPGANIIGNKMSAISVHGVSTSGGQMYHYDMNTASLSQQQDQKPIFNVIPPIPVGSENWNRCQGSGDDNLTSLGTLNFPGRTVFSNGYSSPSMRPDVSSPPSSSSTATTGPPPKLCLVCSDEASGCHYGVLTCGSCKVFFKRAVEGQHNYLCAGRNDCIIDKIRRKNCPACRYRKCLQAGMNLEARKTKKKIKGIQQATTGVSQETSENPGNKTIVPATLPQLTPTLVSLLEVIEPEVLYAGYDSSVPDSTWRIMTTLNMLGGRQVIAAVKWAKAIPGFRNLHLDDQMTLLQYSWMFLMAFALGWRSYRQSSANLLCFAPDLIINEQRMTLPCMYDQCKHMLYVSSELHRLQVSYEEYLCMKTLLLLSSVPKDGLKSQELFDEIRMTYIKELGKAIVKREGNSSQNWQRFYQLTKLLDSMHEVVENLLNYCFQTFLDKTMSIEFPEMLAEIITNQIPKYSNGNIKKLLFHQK
Chain of Peroxisome proliferator-activated receptor delta (Homo sapiens) (Q03181 whole entry, looked up): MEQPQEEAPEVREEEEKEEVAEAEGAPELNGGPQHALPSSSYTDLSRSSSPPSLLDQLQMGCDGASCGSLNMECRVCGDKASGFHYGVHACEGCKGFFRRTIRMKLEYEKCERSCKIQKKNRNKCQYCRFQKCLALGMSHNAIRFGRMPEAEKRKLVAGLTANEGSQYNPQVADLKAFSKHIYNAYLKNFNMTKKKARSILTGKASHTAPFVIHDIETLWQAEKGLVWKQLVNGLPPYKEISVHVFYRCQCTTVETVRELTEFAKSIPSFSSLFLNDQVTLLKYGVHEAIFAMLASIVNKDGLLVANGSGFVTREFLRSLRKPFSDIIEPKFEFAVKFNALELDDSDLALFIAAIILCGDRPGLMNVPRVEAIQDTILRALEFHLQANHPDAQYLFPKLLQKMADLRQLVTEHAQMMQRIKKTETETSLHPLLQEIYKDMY
Chain of Peroxisome proliferator-activated receptor alpha (Homo sapiens) (Q07869 whole entry, looked up): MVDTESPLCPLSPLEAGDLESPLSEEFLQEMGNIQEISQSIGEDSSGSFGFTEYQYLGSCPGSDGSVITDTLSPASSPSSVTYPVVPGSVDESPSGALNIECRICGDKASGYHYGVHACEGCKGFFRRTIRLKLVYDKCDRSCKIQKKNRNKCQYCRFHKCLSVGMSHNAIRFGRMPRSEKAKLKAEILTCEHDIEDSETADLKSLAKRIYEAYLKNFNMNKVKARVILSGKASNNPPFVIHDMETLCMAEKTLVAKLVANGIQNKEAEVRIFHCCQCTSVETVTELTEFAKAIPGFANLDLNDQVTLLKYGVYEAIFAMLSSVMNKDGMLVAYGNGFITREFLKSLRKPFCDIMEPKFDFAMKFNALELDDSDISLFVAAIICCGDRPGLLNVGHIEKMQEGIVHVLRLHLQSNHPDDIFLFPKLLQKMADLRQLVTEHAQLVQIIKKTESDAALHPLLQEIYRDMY

Take `CCCCCCCCCCCCCCC(Br)C(=O)O` (stereo not given): the Potency result in test [1] and in [3] was “inactive” in each case. For the same compound, the activation was -1.04% (inactive) in test [2] and -0.608% (inactive) in [6]. Further, the Potency was 31.6 µM (active) in [4] and 14.1 µM (active) in [7]. The max response is 6.53% in [5], 1.85% (inactive) in [8], 3.54% (inactive) in test [9] and -4.78% (inactive) in test [10].

In the case of `CNC(=O)Oc1cc(C)c(SC)c(C)c1`, the Potency in test [1] is 25.1 µM (active). In addition, the activation in test [2] is 13.5% (inactive); in test [6], 0.0661% (inactive). The Potency result in test [3], in [13], in test [14], in test [15] and in test [17] was “inactive” throughout. Besides, the result in test [11] was inactive. In addition, the values for the max response in test [12] and in [8] were 12.6% and -13.2% (inactive), respectively. In addition, in test [16], the activity change % (negative = inhibition) was -16.8% (inactive).

In the case of `COP(=O)(OC)SCn1c(=O)oc2cc(Cl)cnc21`, the Potency entry in [1], in test [3], in test [14], in test [17] and in test [19] was “inactive” throughout. For the same compound, the outcome in test [11] was inactive. Also, the activation in [18] was 13.8% (inactive). Moreover, the max response in test [7] is -1.8% (inactive); in test [8] it was -47.9% (inactive); in test [9], -26% (inactive); in [10], -7.83% (inactive).

`CNC(=O)O/N=C/C(C)(C)S(C)(=O)=O`: the Potency result in test [1], in test [3], in test [14], in [4], in [15] and in [19] was “inactive” in each case. In addition, the activation was 9.32% (inactive) in [2], -2.46% (inactive) in test [18] and -0.939% (inactive) in test [6]. Also, the max response in test [5] was -10.7%; in test [20] it was 0.762% (inactive); in test [7], -0.004% (inactive); in [8], 1.38% (inactive); in test [9], 0.485% (inactive); in test [10], 1.26% (inactive).

In the case of `CCSCCSP(=O)(OC)OC`, the Potency result in [1], in test [3], in test [13], in test [14], in [4] and in [17] was “inactive” each time. In addition, the values for the activation in [2], in test [18] and in [6] were 8.21% (inactive), 2.18% (inactive) and -0.526% (inactive), respectively. The max response is -10.5% in test [12]; -9.27% in test [5]; -0.363% (inactive) in [7]; -6.91% (inactive) in test [8]; -1.87% (inactive) in test [9]; -1.46% (inactive) in [10]. Moreover, in [16], the activity change % (negative = inhibition) is 4.21% (inactive).

`COc1cc(OC)nc(NC(=O)NS(=O)(=O)c2ncccc2C(F)(F)F)n1`: the Potency entry in [1], in test [3], in test [13], in [14], in test [4] and in test [15] was “inactive” each time. The Potency entry in test [17] and in [19] was “inactive” each time. In addition, the call in test [11] was inactive. Besides, the max response in test [12] was -12.7%; in [5] it was -9.13%; in test [20], 2.48% (inactive); in [7], -1.83% (inactive); in test [8], -1.73% (inactive); in test [9], -6.81% (inactive). Also, the max response in [10] is 0.924% (inactive). The activation in test [18] was -1.26% (inactive); in test [6], 1.17% (inactive).

`CCOc1nc(F)cc2nc(S(=O)(=O)Nc3c(Cl)cccc3Cl)nn12`: the Potency entry in test [1], in test [13], in [4], in test [15], in test [17] and in [19] was “inactive” each time. The activation in test [2] was 0.859% (inactive); in test [18], 1.78% (inactive); in [6] it was -0.921% (inactive). Moreover, the outcome in [11] was inactive. Also, the max response was 23.2% in test [12]; 6.95% in test [5]; -25.7% (inactive) in test [20]; -2.41% (inactive) in [7]; -9.33% (inactive) in test [8]; -11.2% (inactive) in test [9]. The max response in test [10] was 1.99% (inactive). Moreover, in [16], the activity change % (negative = inhibition) is -10.3% (inactive).
